PubChem BioAssay AID651742 (Broad Institute, 2012)
Hit rate of the full screen: of about 5,600 compounds, about 780 (14%) were called active. Another 3% or so got no clear call; they are omitted. The list is a sample of the results. A number with no mark means an inactive call.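 How the source made its calls: active means mean signal decrease across replicates above about 35% based on untreated-well scatter, with enough replicates individually passing (limit read from the data); inconclusive means no rule stated though some were filed; inactive means the rest.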

assay: cytotoxicity in mouse NIH/3T3 fibroblasts, confirmation, cytotoxicity control for T. cruzi proliferation inhibitor project, cell-based, cherry-pick, single point (AID 651742); settings: NIH/3T3 viability, CellTiter-Glo ATP luminescence, 90 h; at 8.35 µM; stronger effect = higher value;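 further: 0% = median of neutral control wells and 100% = median of positive control wells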

| Structure (SMILES) | cytotoxicity (signal decrease) |
| --- | --- |
| C[C@@H]1CN([C@H](C)CO)C(=O)c2cc(NS(=O)(=O)c3cccs3)ccc2O[C@@H](C)CCCCO[C@@H]1CN(C)S(=O)(=O)c1ccc(Cl)cc1 | -7.98% |
| C[C@H](CO)N1C[C@H](C)[C@@H](CN(C)Cc2ccc(-c3ccccc3)cc2)Oc2ccc(NC(=O)CCC(F)(F)F)cc2CC1=O | 32.2% |
| COc1ccccc1NC(=O)N1CCCCN2[C@H](C1)[C@H](c1ccc(-c3ccccc3)cc1)[C@@H]2CO | 33.3% |
| CCN(C[C@H]1[C@H](c2ccccc2)[C@H](CO)N1C(=O)C1CC1)C(=O)NC1CCCC1 | -12.5% |
| COc1ccccc1C#Cc1ccc([C@@H]2[C@H](CO)N3CCCCN(C(=O)C4CC4)C[C@@H]23)cc1 | 17.7% |
| C[C@@H]1CN([C@H](C)CO)C(=O)c2cc(NC(=O)Nc3ccc(F)cc3)ccc2O[C@@H](C)CCCCO[C@H]1CN(C)Cc1ccc(Cl)c(Cl)c1 | 40.8% (active) |
| C[C@@H]1CCCCO[C@H](CN(C)C(=O)NC2CCCCC2)[C@H](C)CN([C@H](C)CO)C(=O)c2cc(NC(=O)Nc3ccc(F)cc3)ccc2O1 | -12.7% |
| C[C@@H]1CN([C@H](C)CO)S(=O)(=O)c2ccc(C3=CCCC3)cc2O[C@H]1CN(C)Cc1ccccc1F | 32% |
| C[C@@H]1CCCCO[C@H](CN(C)Cc2ccc(C(F)(F)F)cc2)[C@H](C)CN([C@H](C)CO)C(=O)c2cc(NC(=O)Nc3ccc(F)cc3)ccc2O1 | -14.3% |
| C[C@@H]1CCCCO[C@H](CN(C)S(=O)(=O)c2ccc(Cl)cc2)[C@H](C)CN([C@@H](C)CO)C(=O)c2cc(NS(=O)(=O)c3cccs3)ccc2O1 | -18.8% |
| C[C@@H]1CN([C@@H](C)CO)C(=O)c2cc(NC(=O)C3CCCCC3)ccc2O[C@@H](C)CCCCO[C@H]1CN(C)Cc1ccncc1 | 2.54% |
| C[C@@H](O)C#Cc1ccc([C@@H]2[C@H](CO)N3CCCCN(S(=O)(=O)c4ccccc4)C[C@@H]23)cc1 | 1.19% |
| O=C(C[C@H]1CC[C@@H]2[C@H](COC[C@H](O)CN2Cc2ccc(Oc3ccccc3)cc2)O1)N1CCN(c2ccccc2)CC1 | -0.257% |
| C[C@@H]1CCCCO[C@H](CN(C)Cc2ccc(Cl)c(Cl)c2)[C@H](C)CN([C@@H](C)CO)C(=O)c2cc(NC(=O)C3CCCCC3)ccc2O1 | 12.1% |
| O=C(Nc1cc(Cl)cc(Cl)c1)N[C@H]1CC[C@@H](CCNS(=O)(=O)c2cccc(F)c2)O[C@H]1CO | 2.47% |
| C[C@H]1CN([C@@H](C)CO)S(=O)(=O)c2ccc(C3=CCCC3)cc2O[C@@H]1CN(C)Cc1ccccc1 | 42.4% (active) |
| C[C@@H]1CN([C@H](C)CO)C(=O)c2cccc(NC(=O)c3cnccn3)c2O[C@@H]1CN(C)Cc1ccc(C(=O)Nc2ccccc2N)cc1 | 32.5% |
| CCCN(C)C[C@H]1Oc2cc(C#CC3CCCC3)ccc2S(=O)(=O)N([C@H](C)CO)C[C@@H]1C | 26.3% |
| C[C@@H]1CCCCO[C@H](CN(C)C(=O)Nc2ccc(C(F)(F)F)cc2)[C@H](C)CN([C@H](C)CO)C(=O)c2cc(NC(=O)Nc3ccc(C(F)(F)F)cc3)ccc2O1 | -8.85% |
| O=C(Nc1cc(F)ccc1F)N1CCCCN2[C@H](CO)[C@@H](c3ccc(-c4cncnc4)cc3)[C@H]2C1 | 15% |

| Structure (SMILES) | cytotoxicity (signal decrease) |
| --- | --- |
| COc1ccc(NC(=O)Nc2ccc3c(c2)C(=O)N([C@H](C)CO)C[C@@H](C)[C@H](CN(C)Cc2ccc(Cl)c(Cl)c2)OCCCC[C@@H](C)O3)cc1 | -14.8% |
| C[C@@H]1CN([C@@H](C)CO)S(=O)(=O)c2ccc(C#Cc3ccc(F)cc3)cc2O[C@H]1CN(C)C(=O)c1ccccn1 | 30% |
| CN(C)CC#Cc1ccc([C@H]2[C@H]3CN(S(=O)(=O)c4ccccc4F)CCCCN3[C@H]2CO)cc1 | 20.2% |
| C[C@@H]1CN([C@@H](C)CO)C(=O)c2cc(NC(=O)Nc3ccc4c(c3)OCO4)ccc2O[C@@H]1CN(C)Cc1ccc(Oc2ccccc2)cc1 | 22.6% |
| C[C@@H]1CCCCO[C@H](CN(C)C(=O)Nc2cccc3ccccc23)[C@H](C)CN([C@H](C)CO)C(=O)c2cc(NS(=O)(=O)c3cccs3)ccc2O1 | 2.6% |
| COc1ccc(S(=O)(=O)Nc2ccc3c(c2)C(=O)N([C@H](C)CO)C[C@@H](C)[C@@H](CN(C)CC2CCCCC2)OCCCC[C@@H](C)O3)cc1 | 33.5% |
| CC(=O)N(C)C[C@@H]1[C@@H](c2ccc(-c3ccccc3F)cc2)[C@@H](CO)N1C(C)=O | 0.445% |
| C[C@H](CO)N1C[C@H](C)[C@H](CN(C)C(=O)Nc2ccc3c(c2)OCO3)Oc2ncc(C#Cc3cccc(F)c3)cc2C1=O | 66.2% (active) |
| C[C@@H]1CN([C@@H](C)CO)S(=O)(=O)c2ccc(C#Cc3ccc(F)cc3)cc2O[C@H]1CN(C)C(=O)NC1CCCC1 | 8.27% |
| CCS(=O)(=O)N1CCCCN2[C@@H](CO)[C@@H](c3ccc(-c4ccccc4)cc3)[C@@H]2C1 | 18.2% |
| COc1ccc(CN(C)C[C@H]2Oc3ccc(NS(=O)(=O)c4ccc(Cl)cc4)cc3CC(=O)N([C@@H](C)CO)C[C@H]2C)cc1 | 12.2% |
| C[C@@H]1CN([C@H](C)CO)C(=O)c2cc(C#Cc3ccccn3)cnc2O[C@H]1CN(C)Cc1ccccc1 | -3.21% |
| Cc1ccc(S(=O)(=O)Nc2ccc3c(c2)C(=O)N([C@@H](C)CO)C[C@@H](C)[C@H](CN(C)C(=O)Nc2cccc4ccccc24)OCCCC[C@H](C)O3)cc1 | -10.9% |
| N#C[C@@H]1[C@@H](c2ccccc2)[C@@H](CO)N1C(=O)Cc1ccccc1 | 20.6% |
| C[C@H](CO)N1C[C@H](C)[C@H](CN(C)Cc2ccc(-c3ccccc3)cc2)Oc2ccc(NC(=O)Nc3ccc(F)cc3)cc2CC1=O | 43.5% (active) |
| CCCC#Cc1ccc([C@@H]2[C@@H](C#N)N(C(=O)C3CCCC3)[C@@H]2CO)cc1 | 14.1% |
| Cc1ccc(S(=O)(=O)N(C)C[C@@H]2Oc3ncc(-c4cc5ccccc5o4)cc3C(=O)N([C@H](C)CO)C[C@@H]2C)cc1 | 38.6% (active) |
| N#Cc1ccc(-c2ccc3c(c2)[C@@H]2[C@@H](CCN2C(=O)Cc2ccncc2)[C@@H](CO)N3)cc1 | 8.03% |
| COc1ccc(C#Cc2ccc([C@@H]3[C@@H](CO)N4CCCCN(C(=O)c5ccncc5)C[C@@H]34)cc2)cc1 | 22.3% |
| C[C@@H]1CN([C@H](C)CO)C(=O)c2cc(/C=C/c3ccccc3)cnc2O[C@@H]1CN(C)Cc1ccncc1 | 0.61% |

| Structure (SMILES) | cytotoxicity (signal decrease) |
| --- | --- |
| O=C(CN1CCOCC1)N1CCCCN2[C@@H](CO)[C@H](c3ccc(/C=C/c4ccccc4)cc3)[C@@H]2C1 | 32.3% |
| C[C@@H]1CN([C@H](C)CO)C(=O)c2cccc(NC(=O)c3ccc(-c4nccs4)cc3)c2O[C@@H]1CN(C)C(=O)Nc1ccc(C(F)(F)F)cc1 | 26% |
| O=C(c1cccc(F)c1)N1CCCCN2[C@H](CO)[C@H](c3ccc(-c4ccncc4)cc3)[C@H]2C1 | -11.1% |
| COc1ccccc1C#Cc1ccc([C@H]2[C@H](CO)N3CCCCN(C(=O)C4CCC4)C[C@@H]23)cc1 | 50.3% (active) |
| CN1C(=O)c2cc(NC(=O)c3cnccn3)ccc2OC[C@@H]2O[C@H](CC(=O)N[C@@H]3CCN(Cc4ccccc4)C3)CC[C@@H]21 | -18.7% |
| COc1ccccc1-c1ccc2c(c1)O[C@H](CN(C)S(=O)(=O)c1ccc(C)cc1)[C@@H](C)CN([C@H](C)CO)S2(=O)=O | 26.4% |
| COCC(=O)N1CC[C@@H]2[C@@H](CO)Nc3ccc(-c4cccc(C#N)c4)cc3[C@@H]21 | 2.33% |
| C[C@H]1CN([C@@H](C)CO)C(=O)Cc2cc(NC(=O)Cc3cn(C)c4ccccc34)ccc2O[C@@H]1CN(C)Cc1ccccc1 | -12.8% |
| C[C@@H]1CCCCO[C@@H](CN(C)S(=O)(=O)c2ccc(Cl)cc2)[C@H](C)CN([C@@H](C)CO)C(=O)c2cc(NC(=O)Cc3ccccc3)ccc2O1 | 0.0515% |
| O=S(=O)(Cc1ccccc1)N1CCCCN2[C@@H](CO)[C@H](c3ccc(-c4cccnc4)cc3)[C@@H]2C1 | 5.7% |
| O=S(=O)(Cc1ccccc1)N1CCCCN2[C@@H](CO)[C@H](c3ccc(-c4ccccc4)cc3)[C@@H]2C1 | 41.5% (active) |
| C[C@@H]1CN([C@@H](C)CO)S(=O)(=O)c2ccc(C#CCN(C)C)cc2O[C@H]1CN(C)C(=O)C1CC1 | 19.8% |
| COc1ccc(S(=O)(=O)N(C)C[C@H]2OCCCC[C@H](C)Oc3ccc(NS(=O)(=O)c4ccc(F)cc4)cc3C(=O)N([C@@H](C)CO)C[C@@H]2C)cc1 | -16.9% |
| O=C(c1ccccn1)N1CC[C@@H]2[C@H]1c1cc(-c3ccccc3)ccc1N[C@@H]2CO | 3.39% |
| COc1ccc(C#Cc2cnc3c(c2)C(=O)N([C@@H](C)CO)C[C@H](C)[C@@H](CN(C)C(C)=O)O3)cc1 | -3.17% |
| C[C@H](CO)N1C[C@H](C)[C@H](CN(C)Cc2cccnc2)Oc2cc(C#CC3CCCC3)ccc2S1(=O)=O | 32% |
| C[C@@H]1CCCCO[C@H](CN(C)S(=O)(=O)c2cccs2)[C@H](C)CN([C@H](C)CO)C(=O)c2cc(NS(=O)(=O)c3ccc(F)cc3)ccc2O1 | -5.09% |
| C[C@@H]1CN([C@@H](C)CO)S(=O)(=O)c2ccc(-c3cccc(F)c3)cc2O[C@@H]1CN(C)S(=O)(=O)c1ccccc1 | 46.5% (active) |
| Cc1ccc(-c2ccc3c(c2)O[C@H](CN(C)C)[C@@H](C)CN([C@H](C)CO)S3(=O)=O)cc1 | -0.56% |
